Measurements as given in the OligoGym collection.

target: KRTAP4-7; assay: pooled miR-30 sensor sort-seq; sequence = guide strand; conditions: shRNA
Also: reference of the scale not given here.

Row | Sequence | sensor-assay potency score (higher = more potent)
1 | TAGCAGGTGGTCCTGCAACAGG | -1.7
2 | TGGAGATGCAGCACCTAGGGTG | -0.36
3 | CAGCTGGACACACAACAGCTGG | -1.96
4 | TCTGACAGCAGCTGGGGCGGCA | -1.19
5 | TGGTCTGACAGCAGCTGGGGCG | -1.46
6 | TGGTCAGAGCACACGGAGCCAC | -1.43
7 | TCAGTGACAAAACTGGTCCTGC | 0.367
8 | CAGGTGGTCTGACAGCAGCTGG | -2.02
9 | TAGGGTGGCAGCAGGTCGTCTC | -0.549
10 | TTGCAGCAGCTGGACATACAGC | -1.51
11 | AGCTGGACACACAACAGCTGGG | -1.49
12 | CAGCAGGTCGTCTCACAGCAGC | -2.76
13 | TGACAGAGGACTTGGCCGCAGC | -1.09
14 | CTGGACACACAACAGCTGGGGC | -1.77
15 | TATTGAATGACATCAACCCCAC | -0.0813

target: KRTAP5-8; assay: as above; conditions: shRNA

Row | Sequence | sensor-assay potency score (higher = more potent)
16 | ACAGGAGCCACAGTCCCCCTTG | -0.958
17 | AGCAGCTAGAGCCACATCCCCC | -1.72
18 | TGCAGGGCTTACAACAGCTGGA | -1.15
19 | CTGCAGGGCTTACAACAGCTGG | -2.04
20 | TTACAACAGCTGGACTGGGAAC | -1.86
